This note sets out measurements from PubChem BioAssay (Tox21).

Each structure is given as a SMILES string. A number with no mark means an inactive call. Inconclusive results are not listed. Active and inactive are the calls of the source. Calls follow the shape of the dose curve; as a rule, active = well fitted curve in the direction sought with a large enough effect in the repeat runs; inconclusive = weak or mixed curves; inactive = no such curve, though single readings can be large; an effect the other way counts as inactive or inconclusive.

A short description of assay [1]: qHTS RealTime-Glo MT Cell Viability Assay in HEK293 cells - 40 hour (AID 1224874). Also: nearly all actives have a fitted effect of over 50% in size. Also: potency is read from the fitted curve at half-maximal effect. Conditions: RealTime-Glo luminescence; max response: stronger effect = lower value. The procedure, abridged: (§1)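 Measured as luminescence from the same continuously cultured HEK293 wells at successive time points (0, 8, 16, 24, 32, 40 h) after compound addition. Reagent present from seeding; dosing at 5 h; incubation 37 C.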
A general note: In qHTS, concentration-response curves come from the screen itself.

Assay [2] in a line: A CellTox Green Cytotoxicity Assay to monitor cytotoxicity in HEK293 cells - 24 hour (AID 1224875). Also: nearly all actives have a fitted effect of over 45% in size. Also: potency is read from the fitted curve at half-maximal effect. The essentials:
(§2)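 Homogeneous no-lysis format: HEK293 cell suspension mixed with CellTox Green reagent, seeded, incubated 5 h at 37 C/5% CO2, then dosed by pintool with compound in DMSO.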

The nature of assay [3]: A CellTox Green Cytotoxicity Assay to monitor cytotoxicity in HepG2 cells - 16 hour (AID 1224876). Also: nearly all actives have a fitted effect of over 45% in size. Also: potency is read from the fitted curve at half-maximal effect. The essentials: (§3)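 Fluorescent DNA-binding dye, 600 HepG2 cells/well, 5 h preincubation then compound in DMSO; same plates read at 0–40 h, 37 C.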
A short description of assay [4]: qHTS RealTime-Glo MT Cell Viability Assay in HepG2 cells - 32 hour (AID 1224877). Also: nearly all actives have a fitted effect of over 55% in size. Also: potency is read from the fitted curve at half-maximal effect. The procedure, abridged:
(§4)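 Luminescence read-out: viable HepG2 cells reduce a prosubstrate to a NanoLuc substrate, giving a signal proportional to live cell number. Reads taken at 0, 8, 16, 24, 32 and 40 h of compound exposure at 37 C.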

The nature of assay [5]: A CellTox Green Cytotoxicity Assay to monitor cytotoxicity in HepG2 cells - 24 hour (AID 1224878). Also: nearly all actives have a fitted effect of over 45% in size. Also: potency is read from the fitted curve at half-maximal effect. The procedure, abridged:
as §3

Assay [6] in a line: A CellTox Green Cytotoxicity Assay to monitor cytotoxicity in HepG2 cells - 40 hour (AID 1224879). Also: nearly all actives have a fitted effect of over 40% in size. Also: potency is read from the fitted curve at half-maximal effect. The essentials: as §3
A short description of assay [7]: qHTS RealTime-Glo MT Cell Viability Assay in HEK293 cells - 0 hour (AID 1224880). Also: top concentration of the series differs between compounds; nearly all actives have a fitted effect of over 45% in size. The procedure, abridged:
as §1

The nature of assay [8]: A CellTox Green Cytotoxicity Assay to monitor cytotoxicity in HEK293 cells - 32 hour (AID 1224881). Also: nearly all actives have a fitted effect of over 40% in size. Also: potency is read from the fitted curve at half-maximal effect. The procedure, abridged:
as §2

Assay [9] is described as follows: A CellTox Green Cytotoxicity Assay to monitor cytotoxicity in HepG2 cells - 32 hour (AID 1224883). Also: nearly all actives have a fitted effect of over 50% in size. Also: potency is read from the fitted curve at half-maximal effect. The essentials: as §3
Assay [10] can be described thus: A CellTox Green Cytotoxicity Assay to monitor cytotoxicity in HEK293 cells - 8 hour (AID 1224884). Also: nearly all actives have a fitted effect of over 35% in size. Also: potency is read from the fitted curve at half-maximal effect. The essentials:
as §2

A short description of assay [11]: qHTS RealTime-Glo MT Cell Viability Assay in HepG2 cells - 16 hour (AID 1224885). Also: nearly all actives have a fitted effect of over 50% in size. Also: potency is read from the fitted curve at half-maximal effect. The procedure, abridged:
as §4

The nature of assay [12]: qHTS RealTime-Glo MT Cell Viability Assay in HEK293 cells - 24 hour (AID 1224886). Also: nearly all actives have a fitted effect of over 50% in size. Also: potency is read from the fitted curve at half-maximal effect. The procedure, abridged:
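Nonlytic real-time viability readout: viable cells convert prosubstrate to NanoLuc substrate, giving luminescence proportional to live cell number. HEK293, 600 cells/well, compound added after 5 h, continuous culture at 37 C.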

The nature of assay [13]: qHTS RealTime-Glo MT Cell Viability Assay in HEK293 cells - 8 hour (AID 1224887). Also: nearly all actives have a fitted effect of over 50% in size. Also: potency is read from the fitted curve at half-maximal effect. The essentials: as §1
Assay [14] can be described thus: A CellTox Green Cytotoxicity Assay to monitor cytotoxicity in HEK293 cells - 16 hour (AID 1224888). Also: nearly all actives have a fitted effect of over 35% in size. Also: potency is read from the fitted curve at half-maximal effect. The essentials: as §2
The nature of assay [15]: qHTS RealTime-Glo MT Cell Viability Assay in HepG2 cells - 0 hour (AID 1224889). Also: nearly all actives have a fitted effect of over 50% in size. The essentials: as §4
Assay [16] in a line: A CellTox Green Cytotoxicity Assay to monitor cytotoxicity in HepG2 cells - 8 hour (AID 1224890). Also: nearly all actives have a fitted effect of over 45% in size. Also: potency is read from the fitted curve at half-maximal effect. The essentials: as §3
Assay [17] is described as follows: qHTS assay to identify small molecule antagonists of the estrogen receptor alpha (ER-alpha) signaling pathway using the BG1 cell line in the presence of 0.1 nM 17-beta-estradiol - cell viability counter screen (AID 1259241). Also: nearly all actives have a fitted effect of over 40% in size. The procedure, abridged: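 Cells were plated and left 24 hr, compounds in DMSO were pinned in, 17beta-estradiol was added to 0.1 nM final, and after 22 hr CellTiter-Fluor reagent was added for 30 min before fluorescence was read.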

Assay [18] is described as follows: qHTS assay to identify small molecule antagonists of the androgen receptor (AR) signaling pathway using the MDA cell line in the presence of 0.5 nM R1881 - cell viability counter screen (AID 1259242). Also: nearly all actives have a fitted effect of over 45% in size. The essentials: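 Human breast carcinoma MDA-kb2 cells, cultured without CO2, receive compounds alongside 0.5 nM (final) R1881 agonist. After 16 hr at 37C, viability is taken as live-cell protease signal.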

The nature of assay [19]: A CellTox Green Cytotoxicity Assay to monitor cytotoxicity in HepG2 cells - 0 hour (AID 1224882). Also: nearly all actives have a fitted effect of over 35% in size. Also: potency is read from the fitted curve at half-maximal effect. The essentials: as §3
% is scaled to controls: 0 for no effect and ±100 for the full control effect.

For `CCCCCCCCCCCCCc1ccccc1`, in [1], the max response is -7.71%. The Potency entry in assay [2], in assay [3], in assay [4], in assay [5], in [6] and in [7] was “inactive” each time. Moreover, the Potency entry in [8], in assay [9], in [10], in [11], in assay [12] and in assay [13] was “inactive” in each case. Further, the Potency result in assay [14], in assay [15], in assay [16], in assay [17] and in assay [18] was “inactive” in each case.

Regarding `COC(=O)C1=C(C)NC(C)=C(C(=O)OCCCN2CCC(c3ccccc3)(c3ccccc3)CC2)C1c1cccc([N+](=O)[O-])c1` (stereo not drawn), the Potency in assay [1] is 10.7 µM (active); in assay [12], 10.7 µM (active); in assay [13], 16.9 µM (active). Also, the Potency result in assay [2], in [3], in assay [5], in assay [7], in assay [8] and in assay [19] was “inactive” each time. For the same compound, the Potency result in [10], in [15], in assay [16] and in assay [17] was “inactive” each time.

On to `CCCCCCCCCCOCC(O)CN` (stereo not drawn), for which the Potency in assay [1] is 23.9 µM (active); in assay [2] it was 23.9 µM (active); in assay [3], 19 µM (active); in assay [4] it was 15.1 µM (active); in assay [5] it was 15.1 µM (active); in assay [6] it was 15.1 µM (active). Further, the Potency in assay [8] was 26.8 µM (active); in [9], 13.4 µM (active); in [11], 16.9 µM (active); in assay [12] it was 23.9 µM (active); in assay [13] it was 23.9 µM (active); in assay [14], 26.8 µM (active). Besides, the Potency result in [19] and in assay [17] was “inactive” each time.

Consider `CCc1ccc(O)c(C(C)(C)C)c1`, for which, in [1], the max response is -13.3%. The Potency is 43.6 µM (active) in assay [2]; 38.9 µM (active) in assay [5]; 38.9 µM (active) in assay [6]; 38.9 µM (active) in [8]; 38.9 µM (active) in assay [9]; 43.6 µM (active) in assay [16]. Further, the Potency result in [4], in [7], in assay [19], in assay [10], in [12] and in assay [13] was “inactive” throughout. Moreover, the Potency result in assay [15], in assay [17] and in [18] was “inactive” in each case.

On to `CCCCCCCCCCc1ccccc1`, for which the max response in [1] is -5.33%. In addition, the Potency result in assay [2], in [3], in [4], in assay [5], in assay [7] and in [8] was “inactive” each time. Besides, the Potency result in assay [19], in assay [9], in assay [10], in [11], in [12] and in assay [13] was “inactive” each time. Besides, the Potency entry in assay [14], in assay [15], in assay [16], in [17] and in assay [18] was “inactive” in each case.

On to `O=C1NCCN1CCN1CCC(c2cn(-c3ccc(F)cc3)c3ccc(Cl)cc23)CC1`, for which the Potency in assay [1] was 12 µM (active); in [2], 23.9 µM (active); in [3] it was 26.8 µM (active); in [4], 26.8 µM (active); in assay [5], 26.8 µM (active); in assay [6] it was 26.8 µM (active). Also, the Potency in assay [8] was 23.9 µM (active); in [9], 26.8 µM (active); in [12], 21.3 µM (active). The Potency entry in [7], in assay [19], in assay [10] and in [15] was “inactive” each time.

In the case of `CCCCCCCCCCCCCOP(=O)(O)O`, the max response in assay [1] is -0.341%. The Potency entry in assay [2], in assay [3], in assay [4], in assay [5], in [7] and in assay [8] was “inactive” in each case. The Potency result in assay [19], in assay [9], in [10], in assay [11], in [12] and in [13] was “inactive” in each case. Also, the Potency entry in assay [15], in [16], in assay [17] and in assay [18] was “inactive” each time.

With `C[n+]1c2cc(N)ccc2cc2ccc(N)cc21` (tested in a mixture with another compound), the Potency is 4.77 µM (active) in [1]; 23.9 µM (active) in assay [2]; 23.9 µM (active) in [3]; 21.3 µM (active) in assay [5]; 21.3 µM (active) in assay [6]; 23.9 µM (active) in assay [8]. In addition, the Potency was 23.9 µM (active) in assay [19]; 21.3 µM (active) in assay [9]; 23.9 µM (active) in [10]; 9.52 µM (active) in assay [12]; 23.9 µM (active) in assay [16]. Moreover, the Potency result in assay [7] and in assay [15] was “inactive” throughout.

Take `CC(C)CCOCCC(C)C`: the max response in assay [1] is 7.57%. The Potency result in [2], in assay [3], in assay [4], in assay [6], in assay [7] and in [8] was “inactive” in each case. Moreover, the Potency result in [19], in assay [9], in assay [10], in assay [11], in assay [12] and in [13] was “inactive” throughout. Further, the Potency entry in assay [14], in assay [15], in [17] and in [18] was “inactive” each time.

Turning to `Cc1cc(=O)[nH]c(=O)[nH]1`, the max response in assay [1] is -0.154%. In addition, the Potency result in assay [2], in assay [3], in assay [4], in assay [6], in [7] and in assay [8] was “inactive” each time. The Potency result in assay [19], in assay [9], in [10], in assay [12], in [13] and in assay [14] was “inactive” in each case. Further, the Potency entry in [15], in assay [16], in assay [17] and in assay [18] was “inactive” throughout.

`c1ccc(Sc2ccccc2)cc1`: the max response in assay [1] was 1.6%. In addition, the Potency result in assay [2], in [3], in assay [4], in assay [5], in [7] and in assay [8] was “inactive” throughout. In addition, the Potency result in assay [19], in assay [10], in assay [11], in assay [13], in [14] and in assay [15] was “inactive” in each case. For the same compound, the Potency result in assay [16], in assay [17] and in [18] was “inactive” throughout.

With `CCN(CC)CCOc1ccc(C(O)(Cc2ccc(Cl)cc2)c2ccc(C)cc2)cc1` (stereo not drawn), the Potency is 10.7 µM (active) in assay [1]; 23.9 µM (active) in assay [2]; 23.9 µM (active) in assay [3]; 19 µM (active) in assay [4]; 21.3 µM (active) in assay [5]; 15.1 µM (active) in assay [6]. The Potency in assay [8] is 23.9 µM (active); in assay [9], 15.1 µM (active); in assay [12], 19 µM (active); in assay [13], 21.3 µM (active). Moreover, the Potency entry in assay [7], in assay [19], in assay [10] and in assay [17] was “inactive” throughout.

Turning to `C[C@@]12C(=O)OC(=O)[C@]1(C)C1CCC2O1`, the Potency is 6.01 µM (active) in assay [1]; 23.9 µM (active) in [3]; 1.51 µM (active) in assay [4]; 19 µM (active) in assay [5]; 10.7 µM (active) in assay [6]; 9.52 µM (active) in assay [9]. In addition, the figures for the Potency in [12] and in assay [16] were 6.74 µM (active) and 23.9 µM (active), respectively. Besides, the Potency entry in assay [2], in assay [7], in assay [8], in assay [19], in [10] and in [14] was “inactive” each time. In addition, the Potency entry in [15] is “inactive”.

With `Cn1cccc1`, the max response in [1] is 10.4%. Further, the Potency entry in assay [2], in assay [3], in [4], in assay [6], in assay [7] and in assay [8] was “inactive” in each case. Besides, the Potency result in assay [19], in [9], in [10], in assay [11], in [12] and in [13] was “inactive” in each case. In addition, the Potency entry in assay [14], in assay [15], in assay [17] and in [18] was “inactive” each time.
